Experimental data as given in PubChem BioAssay (NCI).
Several values for one entry are separate records, joined by “and”; a condition that tells them apart may be missing. Equal values may be shown once. This is part of a sample that, as a whole, favours compounds with a hit. Of some 79,000 tested, about 15% had one in any assay. Unmarked numbers belong to inactive results. Activity calls are given as the source filed them. Cut-off read from the data, not from the text of the source: active = growth inhibition above about 70%; inactive = the rest.

Columns and labels:
[1] = NCI Yeast Anticancer Drug Screen. Data for the rad50 strain (AID 155);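 note: 0% = growth of vehicle-only cultures of the same strain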; conditions: S. cerevisiae rad50 strain growth inhibition, stronger effect = higher value; at 50.0 µM unless noted
In short: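 Genetically altered yeast (DNA repair pathway); compound treatment; growth inhibition vs vehicle ctrl.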

[2] = NCI Yeast Anticancer Drug Screen. Data for the mec2-1 strain (AID 157); conditions: S. cerevisiae mec2-1 strain, stronger effect = higher value; at 50.0 µM unless noted
In short: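 Vehicle-treated cultures served as reference for growth inhibition of compound-exposed mec2-1 yeast.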

[3] = NCI Yeast Anticancer Drug Screen. Data for the sgs1 mgt1 strain (AID 161);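 note: 0% = growth of cultures given vehicle only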; conditions: S. cerevisiae sgs1 mgt1 strain, stronger effect = higher value; at 50.0 µM unless noted
In short: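 Genetically altered yeast, compound exposure, growth inhibition relative to vehicle.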

[4] = NCI Yeast Anticancer Drug Screen. Data for the cln2 rad14 strain (AID 165);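 note: 0% = growth equal to vehicle treated cultures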; conditions: S. cerevisiae cln2 rad14 strain, stronger effect = higher value; at 50.0 µM unless noted
In short: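 Each compound was tested on cln2 rad14 yeast. Inhibition of growth was calculated against vehicle-exposed controls.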

[5] = NCI Yeast Anticancer Drug Screen. Data for the bub3 strain (AID 167); conditions: S. cerevisiae bub3 mutant strain, stronger effect = higher value; at 50.0 µM unless noted
In short: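 Yeast carrying a defined mutation is treated with each compound, and growth is compared with that of vehicle-exposed cells to give inhibition.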

[6] = NCI Yeast Anticancer Drug Screen. Data for the mlh1 rad18 strain (AID 175); conditions: S. cerevisiae mlh1 rad18 strain growth inhibition, stronger effect = higher value; at 50.0 µM unless noted
In short: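 Vehicle-treated cultures served as the reference for growth inhibition in a yeast strain carrying DNA damage repair alterations exposed to each compound.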

SMILES	growth inhibition [1]	growth inhibition [2]	growth inhibition [3]	growth inhibition [4]	growth inhibition [5]	growth inhibition [6]
CCCc1ccc(C)c(CCC)c1O	-5.95%	-10.9%	-5.1%	-17.3%	-4.05%	4%
N#Cc1ccc(CC(=O)c2ccccc2)cc1	-6.05%	12.8%	0.45%	-27.4%	-0.75%	3.15%
Cc1c2ccccc2nc(CS(C)(=O)=O)[n+]1[O-]	-16.9%	-1.8%	-4.75%	-51.6%	-16.7%	-5.5%
O=C(OCc1ccccc1)C1CCN1C(c1ccccc1)c1ccccc1 (stereo not given)	7.85%	13.5%	5.5%	-25.6%	11.2%	-7.8%
CS(=O)(=O)OCC(Br)C(Br)COS(C)(=O)=O (stereo not given)	2.8%	5.2%	7.7%	26.4%	-5.3%	10.2%
NCc1cc(Br)ccc1O	24.4%	3.3%	23.5%	-66.2%	-11%	20.6%
COc1cccc2c1C(=O)c1c(O)c3c(c(O)c1C2=O)CC1(O)CC3OC1(C)OC (stereo not given)	1.2%	9.1%	-19.2%	24.2%	-1.35%	2.65%
O=S1(=O)C(c2cccc(F)c2)=C(O)c2cc3ccccc3nc21	15.8%	5.45%	11.6%	-20.6%	-23.8%	9.45%
CO/N=C(/NC(=O)OC)c1ccccc1	10.8%	18.4%	-5%	-20.2%	14.4%	-15.3%
O=C1C=C(c2ccccc2)C(c2ccccc2)C(c2ccccc2)C1 (stereo not given)	1.4%	21%	16.4%	-5.35%	3.85%	-3.1%
CCCC(=O)CC(=O)C(F)(F)F.CCCC(=O)CC(=O)C(F)(F)F.CCCC(=O)CC(=O)C(F)(F)F.[Er]	25%	10.8%	44.2%	-0.15%	-5.65%	50.1%
C=C(C)C1CCC2(C)CCC(=O)C(C)=C2C1 (stereo not given)	3.15%	1.35%	-5.75%	-19.7%	-6.1%	-4.15%
O=[N+]([O-])c1cccnc1S(=O)(=O)c1ccccc1	36.9%	5.7%	12.2%	4.75%	6.2%	-0.15%
OC(CCN1CC2CCC(CC2)C1)(Cc1ccccc1)c1cccs1 (stereo not given)	6.75%	2.7%	21.1%	11.2%	17.1%	32.5%
CC1(C)OC(=O)C(=Cc2ccc3c(c2)OCO3)C(=O)O1	16.1%	4.25%	-3.65%	19%	-8%	5.1%
O=C1OCC/C1=C/c1ccc(N=Nc2c(O)ccc3ccccc23)cc1	2.4%	-6.05%	11.1%	5.5%	11.7%	7.05%
CCCCOC(=O)c1cccc(C)c1	-3%	4.4%	-4.35%	-38.1%	2.6%	-0.9%
O=Cc1ccccc1OCCOc1ccccc1C=O	8.7%	1.35%	10.2%	-24%	9.4%	19.1%
CC(NC(C#N)CC12CC3CC(CC(C3)C1)C2)c1ccccc1 (stereo not given)	-11.8%	-11.4%	-11.6%	12.2%	6.75%	-30.6%
CC(=O)/C=C/N1CCOCC1	3.25%	-9.55%	-9.6%	-16.9%	19.6%	-5.65%

SMILES	growth inhibition [1]	growth inhibition [2]	growth inhibition [3]	growth inhibition [4]	growth inhibition [5]	growth inhibition [6]
O=C(CC(=O)c1cc(Cl)ccc1O)c1ccc2ccccc2n1	-0.35%	13.2%	18.8%	-21.8%	-2.85%	22.4%
CCCCCCCC[Si](c1ccccc1)(c1ccccc1)c1ccccc1	3.15%	22%	3.85%	-9.8%	-2.2%	10.4%
O=[N+]([O-])c1nccn1CC1OC(n2ccnc2[N+](=O)[O-])C(O)C(O)C1O (stereo not given)	0.3%	2.6%	-2.95%	5.9%	25.3%	6.25%
CC1=N[C@@H](C(=O)NCC(N)=O)Cc2c1[nH]c1ccccc21	11.7%	10.1%	8.65%	-7.85%	-4.25%	4.4%
CCCCC1(N=[N+]=[N-])C(=O)C2C=CC=C3c4ccccc4N(C1=O)C32 (stereo not given)	-1.15%	-11.2%	-5.8%	-43.2%	34.7%	2.85%
O=C(Nc1ccc(Br)c2ccccc12)c1ccc2ccccc2c1O	-0.05%	-2.1%	-26.1%	-11.2%	-37.5%	-78.8%
c1ccc(CC2=NCCO2)cc1	-5.55%	2.25%	-3.3%	-33%	3.85%	-25.9%
CC1(C)CC[C@]2(C(=O)O)CCC3(C)C(=CCC4[C@@]5(C)CC[C@H](OC6OCC(O)C(O)C6OC6OC(CO)C(O)C(O)C6O)C(C)(C)C5CC[C@]43C)C2C1 (stereo not given in full)	84.8% (active)	85.2% (active)	89.8% (active)	87.7% (active)	88.5% (active)	87.5% (active)
Oc1ccccc1/C=N/N1C(=S)N(C23CC4CC(CC(C4)C2)C3)C(=Nc2ccccc2)C1=Nc1ccccc1	-8.55%	-16.2%	-23.2%	2.35%	-3%	-14.3%
CCC(C(=O)O)C(=O)O.[NH2-].[NH2-].[Pt+2]	11.8%	-6.6%	-11.1%	14.1%	-9.55%	2.4%
CCN(CC)c1ccc(N=Nc2ccc(-c3nc4cccnc4o3)cc2)cc1	-21.4%	-19.2%	-22.9%	-1.7%	2.15%	-39.3%
CCOP(=O)(OCC)/C(=C/n1c(=S)[nH]c2ccccc21)C(=O)OC	-29.8%	-55.1%	-10%	0.9%	-0.8%	-22.2%
CN(C)c1ccc(C=Nc2c(N)n(C)c(=O)n(C)c2=O)cc1	-12.3%	-0.2%	-11.2%	-32.7%	-9.45%	-2.9%
CCCSc1nn2cc(NC(=O)OC)nc2s1	-13.5%	-8.7%	-3.75%	-24.5%	7.05%	-6.5%
COc1ccc2c(c1OC(C)=O)-c1cc(OC(C)=O)cc3c1C(C2)N(C(=O)CBr)CC3 (stereo not given)	62%	54.2%	70.2% (active)	36%	20.5%	59.4%
O=C1OC(C(O)C(O)CO)C(O)=C1O (stereo not given)	16.8% and 0.95%	3.7% and 13.8%	-11.3% and -13.8%	4.25% and -8.15%	2.75% and -8.6%	19.7% and 6.2%
O=C(O)Cc1ccc(C(=O)O)cc1	21.2%	-1.25%	5.8%	-13.4%	13.2%	32.8%
CC(C)(O)C(=O)O	-6% and -19%	6.1% and -1.45%	-8.2% and -10.8%	2.05% and -32.8%	7.25% and -3.95%	6.6% and -4.6%
C=C1C(=O)O[C@@H]2O[C@@]3(C)CC[C@H]4[C@H](C)CC[C@@H]1[C@@]24O3	26.6%	26.9%	52.1%	22%	12.2%	40.5%
CN(CCO)c1ccccc1	-12.3%	-14.8%	-40.4%	-17.9%	-48.4%	-8%
